Measurements published in PubChem BioAssay AID504834 (National Center for Advancing Translational Sciences (NCATS), 2011).
Screen size: about 320,000 compounds; about 22,000 (6.9%) were called active. Roughly 27% stayed inconclusive and do not appear here. The list comes from a sample in which actives are over-represented; it also holds similar structures and randomly drawn compounds. Entries that show only a call come without a potency. A number with no mark means an inactive call. Calls follow the shape of the dose curve; as a rule, active = well fitted inhibition curve with a large enough effect; inconclusive = small, poorly fitted or top-dose-only effect, or another doubt; inactive = no such curve, though single readings can be large or run the other way.
Potency is read from the fitted curve at half-maximal effect.

Assay: Primary qHTS for delayed death inhibitors of the malarial parasite plastid, 96 hour incubation
Conditions: P. falciparum luciferase reporter growth; series mostly up to 28.7 µM
How it was run: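 Luminescence readout: decreased luciferase signal marks inhibited growth of reporter-expressing P. falciparum in infected red cells (2% hematocrit, 0.05% parasitemia final), exposed to compound two generations (96 h, 37 C, 5% CO2).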
For `COc1ccc(S(=O)(=O)N2CCCCC2)cc1NC(=O)C1CC(=O)N(c2ccc3c(c2)OCCO3)C1` (stereo not drawn), the Potency was “inactive”. For `COc1cccc(-n2nc(C(=O)N3CCN(Cc4ccccc4)CC3)c3ccccc3c2=O)c1`, the Potency was 5.22 µM (active). For `CCOC(=O)CNC(=O)c1nn(-c2cccc(OC)c2)c(=O)c2ccccc12`, the Potency was “inactive”. In the case of `COc1cc(OC)c(OC)cc1CN1CCN(C(=O)c2cccc3ccccc23)CC1`, the Potency is reported as “inactive”. In the case of `c1ccc(-n2ncc3c(N4CCCC4)ncnc32)cc1`, the Potency is reported as “inactive”. In the case of `CCN1C(=NCCc2cccnc2)N[C@@H](c2ccccc2)C(C(=O)OC)=C1C`, the Potency is reported as “inactive”. For `CCOC(=O)C1=C(c2ccccc2)NC(=S)NC1c1ccc(Cl)cc1` (stereo not drawn), the Potency was “inactive”. In the case of `CN(C(=O)COC(=O)c1ccc(Br)o1)c1c(N)n(Cc2ccccc2)c(=O)[nH]c1=O`, the Potency is reported as “inactive”. Work on `Cc1ccc2[nH]c(=O)c(-c3nc4c(C)cccn4c3NCc3ccco3)cc2c1` yielded an activity change, negative = inhibition of 10.9% [at 5.75 µM]. In the case of `O=C(COC(=O)c1ccccc1)c1ccc2c(c1)OCCO2`, the Potency is reported as “inactive”. For `CCS(=O)(=O)N1CCN(C(=O)c2cccs2)CC1`, the Potency was 4.65 µM (active). With `CCN1C(=O)[C@H]2[C@@H](c3ccc(SC4CCCCC4)c(OC)c3)N[C@@](Cc3ccccc3)(C(=O)OC)[C@H]2C1=O` the Potency was “inactive”. In the case of `Cc1ccccc1OCC(=O)Nc1ccc2c(c1)ncn2C`, the Potency is reported as “inactive”. In the case of `CC(NC(=O)c1ccccc1F)c1cccc2ccccc12` (stereo not drawn), the Potency is reported as “inactive”. With `CC(C)(C)OC(=O)NC(Cc1ccccc1)C(=O)NC(CSC1CCCCO1)C(=O)NN` (stereo not drawn) the Potency was “inactive”. With `CCCn1nc(Oc2nc(NC(C)C)nc(N(C)C)n2)ccc1=O` the Potency was “inactive”. For `COc1ccc(OC)c(C2C3=C(N=c4s/c(=C\c5cccc(O)c5)c(=O)n42)c2ccccc2CC3)c1` (stereo not drawn), the Potency was 2.08 µM (active). For `CCC(C)NC(=O)CSC1=Nc2ccccc2C2=NC(CCC(=O)NCc3ccco3)C(=O)N12` (stereo not drawn), the Potency was “inactive”. In the case of `NC(=O)C1CCCN(CC(=O)N2CCN(c3ccccc3)CC2)C1` (stereo not drawn), the Potency is reported as “inactive”. For `Cc1ccc(N=Nc2c(C)[nH]n(-c3ccccc3)c2=O)cc1`, the Potency was “inactive”. For `CCN(CC(=O)Nc1ccccc1OC)C(=O)CC1CC2CCC1C2` (stereo not drawn), the Potency was “inactive”. In the case of `COc1ccc(-c2sc3ccc(OC)cc3c2C#Cc2ccccn2)cc1`, the Potency is reported as 2.33 µM (active). In the case of `Cc1cccc(C2=N/C(=C/c3cccs3)C(=O)O2)c1`, the Potency is reported as “inactive”. For `CN(CC(=O)NCc1ccc(Cl)cc1)S(=O)(=O)c1cccs1`, the Potency was “inactive”. With `Cc1snc(SCc2c(F)cccc2Cl)c1C#N` the Potency was “inactive”. With `Cc1ccc(-n2c(-c3ccc(Cl)cc3)n[nH]c2=S)cc1` the Potency was “inactive”. For `CCCCN(C)CCCNC(=O)c1cc(-c2cccs2)nc2ccccc12`, the Potency was “inactive”. For `COC(=O)c1cc(N2CCNCC2)nc2ccccc12`, the Potency was “inactive”. With `Cc1cccc(-c2nc(Nc3ccc(O)cc3)c3ccccc3n2)c1` the Potency was “inactive”. For `Cc1csc(NC(=O)c2ccc(-c3ccc(Cl)cc3Cl)o2)n1`, the Potency was 4.65 µM (active). For `Cc1ccc(S(=O)(=O)c2c(N)n(C)c3nc4ccccc4nc23)cc1`, the Potency was 0.928 µM (active). In the case of `COc1ccc(Cn2c(-c3ccc(Cl)cc3)c[n+]3ccccc23)cc1`, the Potency is reported as 0.117 µM (active). In the case of `C=CCSc1nnc(NC(=O)c2ccc(NC(C)=O)cc2)s1`, the Potency is reported as “inactive”. With `CC(C)N(Cc1nnc(-c2ccccc2Br)o1)C(=O)c1cc(Cl)nc2ccccc12` the Potency was 14.7 µM (active). In the case of `COc1ccc(C(=O)Nc2ccc(S(=O)(=O)Nc3onc(C)c3C)cc2)cc1OC`, the Potency is reported as “inactive”. For `CCC(C)(C)NC(=O)C(c1ccc(O)cc1)N(Cc1ccco1)C(=O)CCC(=O)Nc1ccccn1` (stereo not drawn), the Potency was “inactive”. For `O=C(NCc1ccccc1)C1=C[C@H](C2CC2)C[C@H](OCc2ccc(CO)cc2)O1`, the Potency was “inactive”. For `Cc1ccc([N+](=O)[O-])cc1S(=O)(=O)N1CCCN(C)CC1`, the Potency was “inactive”. With `O=S(=O)(c1cnccc1N1CCN(/N=C/c2ccc(Br)cc2)CC1)N1CCCCC1` the Potency was “inactive”. With `Cc1ccc(S(=O)(=O)N(C)CC(=O)OCC(=O)N2CC(=O)Nc3ccccc32)cc1` the Potency was “inactive”. With `CNC(=O)c1ccsc1NC(=O)c1ccc(S(=O)(=O)N2CCc3ccccc32)cc1` the Potency was 11.7 µM (active). In the case of `CCN(CC)CCNC(=O)C1c2ccccc2C(=O)N(C)C1c1cn(C)c2ccccc12` (stereo not drawn), the Potency is reported as 2.94 µM (active). In the case of `COC(=O)/C(NC(C)=O)=C(\C)c1ccc(Cl)cc1`, the Potency is reported as “inactive”. With `COc1cc(C(=O)OCC(=O)N(CC(C)C)C2CCS(=O)(=O)C2)ccc1OCC(C)C` (stereo not drawn) the Potency was “inactive”. In the case of `CN(C)c1ccc(C2N(C)C(=O)c3ccccc3N2C)cc1` (stereo not drawn), the Potency is reported as “inactive”. With `CC(C)CCN1CCN=C1N(C)C` the Potency was “inactive”. With `O=S(=O)(NCCc1ccc(F)cc1)c1cccc2cccnc12` the Potency was “inactive”. In the case of `CCCCN(C)C(=O)c1ccc2c(c1)N(CC)C(=O)c1ccccc1S2(=O)=O`, the Potency is reported as 10.4 µM (active). In the case of `CCOCCn1c(-c2ccccc2)nc2ccccc21`, the Potency is reported as “inactive”. In the case of `COc1cccc(CN(C)CC(O)COC(c2ccccc2)c2ccccc2C)c1` (stereo not drawn), the Potency is reported as 5.86 µM (active). With `CN(C)C(=O)c1nc2ccc(Cl)cn2c1CNCc1cccc(OC(F)(F)F)c1` the Potency was “inactive”. With `COc1ccc(C2(C)ON(c3ccccc3C(F)(F)F)C2=O)cc1` (stereo not drawn) the Potency was 2.62 µM (active). With `CC[C@]1([C@H]2O[C@@H]([C@@H]3O[C@](O)(CO)[C@@H](C)C[C@H]3C)C[C@H]2C)CC[C@@H]([C@]2(C)CC[C@@]3(C[C@@H](O)[C@@H](C)[C@@H]([C@H](C)[C@H](OC)[C@H](C)C(=O)O)O3)O2)O1` the Potency was 0.019 µM (active). In the case of `COc1ccc(CCN2C(=O)C3CC=C(C)CC3C2=O)cc1OC` (stereo not drawn), the Potency is reported as “inactive”. In the case of `Cn1cc(CNC(=O)c2ccc(OC3CCN(Cc4ccccn4)CC3)cc2)cn1`, the Potency is reported as “inactive”. For `COc1cc(C(=O)N2CCN(C)CC2)cc(OC)c1OC`, the Potency was “inactive”. For `CNc1nc(SC)nc(N(C#N)CC(=O)OC)n1`, the Potency was 8.28 µM (active). In the case of `COc1ccc(C)cc1N(CC(=O)NC(C)c1ccccc1)S(C)(=O)=O` (stereo not drawn), the Potency is reported as “inactive”. With `CC(=O)c1c(C)[nH]c(C(=O)OCC(=O)Nc2c(C)n(C)n(-c3ccccc3)c2=O)c1C` the Potency was “inactive”. With `CSc1nnc(C2CCCN(CC(=O)Nc3ccccc3N3CCOCC3)C2)n1C(C)C` (stereo not drawn) the Potency was “inactive”. For `Cc1cc(Cl)ccc1OCCCC(=O)NCc1ccccn1`, the Potency was “inactive”. In the case of `CCN(CC)C(=O)c1nc[nH]c1C(=O)N(C)Cc1ccccc1`, the Potency is reported as “inactive”. In the case of `COc1cc(OC)cc(C(=O)NNC(=O)CNC(=O)c2ccc(Br)o2)c1`, the Potency is reported as “inactive”. With `O=C(CCN1C(=O)[C@@H]2Cc3ccccc3CN2C1=O)NCc1ccccc1` the Potency was “inactive”. In the case of `CN(CCC(=O)Nc1cc(S(=O)(=O)N(C)C)ccc1Cl)CC(=O)Nc1ccc(F)cc1`, the Potency is reported as “inactive”. For `O=C(CCC1CCCCC1)Nc1cc(C(F)(F)F)ccc1N1CCOCC1`, the Potency was 13.1 µM (active). For `CCCCn1c(N)c(N(CCC(C)C)C(=O)c2ccc(COc3ccccc3)o2)c(=O)[nH]c1=O`, the Potency was “inactive”. In the case of `CCC(=O)Nc1cc(C(F)(F)F)ccc1N1CCCC1`, the Potency is reported as “inactive”. With `Cn1c(=O)[nH]c(=O)c2c1nc(CN(Cc1ccccc1)Cc1ccccc1)n2CCN1CCOCC1` the Potency was “inactive”. In the case of `OC(c1nc2ccccc2[nH]1)C(O)C(O)C(O)c1nc2ccccc2[nH]1` (stereo not drawn), the Potency is reported as “inactive”. With `O=C(Nc1ccc(S(=O)(=O)N2CCCC2)cc1Cl)C1=COCCO1` the Potency was “inactive”. For `Cn1c2ccccc2c(=O)c2c(=O)n(Cc3ccco3)c(COc3ccccc3)nc21`, the Potency was 7.38 µM (active). For `Cc1ccc(NC(=O)Cn2c(C)csc2=O)cc1`, the Potency was “inactive”. For `COc1nc(Oc2ccc(=O)n(C)n2)nc(N(C)C)n1`, the Potency was 3.7 µM (active). With `O=C(Cc1ccc(Cl)cc1)NC(=S)Nc1ccccc1O` the Potency was “inactive”. For `CCOC(=O)c1c(N)nn(C(=O)c2ccccc2)c1-c1ccccc1`, the Potency was “inactive”. With `Cc1ccc2c(c1)N(C(=O)CCC(=O)NCc1cccnc1)CCO2` the Potency was “inactive”. For `CCC(C)n1c(-c2cc(OC)c(OC)c(OC)c2)nc2nc3ccccc3nc21` (stereo not drawn), the Potency was 5.86 µM (active). In the case of `Cc1cccc(C)c1NC(=O)CCCSc1nnc(-c2ccco2)n1-c1ccccc1`, the Potency is reported as “inactive”. In the case of `CN(Cc1ccccc1)S(=O)(=O)c1nnc(NC(=O)c2ccccc2F)s1`, the Potency is reported as “inactive”. With `Cc1ccc(S(=O)(=O)NCCC(=O)NNC(=O)C2COc3ccccc3O2)cc1` (stereo not drawn) the Potency was “inactive”. For `Cc1ncoc1C(=O)NCCC(c1ccccc1)c1ccccc1`, the Potency was “inactive”. With `CCOC(=O)CSc1nc2sc3c(c2c(=O)[nH]1)CC(C)(C)OC3` the Potency was “inactive”. In the case of `CC(=O)Nc1cccc(C(=O)OCC(=O)c2ccc3c(c2)OCO3)c1`, the Potency is reported as “inactive”. For `Cc1csc(NC(=O)CSc2nc(=O)cc(N)n2-c2ccc(F)cc2)n1`, the Potency was “inactive”. In the case of `Cn1sc(NC(=O)c2ccccc2)nc1=O`, the Potency is reported as “inactive”. For `CCC(=O)N1c2ccc(S(=O)(=O)CCC(=O)N3CCN(c4ccccc4)CC3)cc2CC1C` (stereo not drawn), the Potency was “inactive”. For `Cc1cccc([C@H](C)c2cnc[nH]2)c1C`, the Potency was 4.26 µM (active). With `COc1ccc(C2CC(c3cccs3)=NN2C(=O)CSc2nncs2)cc1OC` (stereo not drawn) the Potency was 10.4 µM (active). For `CCCOc1ccc(CNC(=O)C2CCN(c3nn4c(=O)cc(C)nc4s3)CC2)cc1`, the Potency was 11.7 µM (active). With `CC(c1ccccn1)N(C)C(=O)c1ccc2nc(Cc3cccc(Cl)c3)oc2c1` (stereo not drawn) the Potency was “inactive”. For `COc1cc(OC)cc(C(=O)NCCCn2ccnc2)c1`, the Potency was “inactive”. With `CC(=O)N1CCc2c(sc(NC(=O)CCS(=O)(=O)c3ccc(C)cc3)c2C(N)=O)C1` the Potency was “inactive”. For `CCOC(=O)Cc1csc(NC(=O)Nc2ccccc2)n1`, the Potency was “inactive”. For `C[C@H](NC(=O)c1nc[nH]c1C(=O)NCC(=O)OC(C)(C)C)C(=O)OCc1ccccc1`, the Potency was “inactive”. For `CC(=O)NC1C(OCc2ccccc2)OC(COC(C)=O)C(OC(C)=O)C1OC(C)=O` (stereo not drawn), the Potency was “inactive”. For `O=C(O)CSc1c2c(nc3cc(C(=O)Nc4cccc(C(F)(F)F)c4)ccc13)CCCC2`, the Potency was “inactive”. In the case of `CCOC(=O)N1CCN(CCC(=O)Nc2ccccc2)CC1`, the Potency is reported as “inactive”.
